# Laboratory results as given in PMC7862700, “An all-to-all approach to the identification of sequence-specific readers for epigenetic DNA modifications on cytosine”.
# Assays:
# Assay in all cases: DAPPL (digital affinity profiling via proximity ligation, sequencing); 10 mM Tris-HCl pH 7.5, 50 mM NaCl, 1 mM DTT, 4% glycerol, room temperature, 30 min; GST-TFs on glutathione beads, 16-mer random dsDNA library, 0.1% formaldehyde crosslink after washing; high values mean tight binding
# FLI1 = biological target: T1, FLI1 (Homo sapiens, UniProt Q01543 1-452); details: protein: recombinant; tags: N-terminal GST; dsDNA, one strand shown
# T1 sequence: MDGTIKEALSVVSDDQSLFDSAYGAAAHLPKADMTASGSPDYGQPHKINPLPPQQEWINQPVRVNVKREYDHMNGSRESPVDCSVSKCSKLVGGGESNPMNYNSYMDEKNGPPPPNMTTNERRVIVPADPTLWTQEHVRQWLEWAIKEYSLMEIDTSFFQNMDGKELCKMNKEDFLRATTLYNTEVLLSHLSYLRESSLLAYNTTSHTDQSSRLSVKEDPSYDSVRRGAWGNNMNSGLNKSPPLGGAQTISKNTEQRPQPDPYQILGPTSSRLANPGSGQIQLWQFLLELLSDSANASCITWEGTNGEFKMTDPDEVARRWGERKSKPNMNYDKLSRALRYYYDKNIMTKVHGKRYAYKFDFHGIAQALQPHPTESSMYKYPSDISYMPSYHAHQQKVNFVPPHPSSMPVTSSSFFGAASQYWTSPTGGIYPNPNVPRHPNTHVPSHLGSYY
# How it was run: (§1)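 GST fusions of human transcription factors were expressed in yeast and captured with glutathione beads. Once given DNA barcodes and pooled alongside a tag-only sample, they were incubated for 30 min at room temperature with 200 nmole of a random double-stranded 16-mer DNA library in Tris/NaCl/DTT/glycerol buffer, then washed, crosslinked (0.1% formaldehyde), proximity-ligated, PCR-amplified and sequenced on an Illumina NextSeq500. The binding signal of each hexamer is its read frequency for a factor divided by its frequency for the tag-only sample.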
# ELK1 = biological target: T2, ELK1 (Homo sapiens, UniProt P19419 1-428); details: protein: recombinant; tags: N-terminal GST; dsDNA, one strand shown
# T2 sequence: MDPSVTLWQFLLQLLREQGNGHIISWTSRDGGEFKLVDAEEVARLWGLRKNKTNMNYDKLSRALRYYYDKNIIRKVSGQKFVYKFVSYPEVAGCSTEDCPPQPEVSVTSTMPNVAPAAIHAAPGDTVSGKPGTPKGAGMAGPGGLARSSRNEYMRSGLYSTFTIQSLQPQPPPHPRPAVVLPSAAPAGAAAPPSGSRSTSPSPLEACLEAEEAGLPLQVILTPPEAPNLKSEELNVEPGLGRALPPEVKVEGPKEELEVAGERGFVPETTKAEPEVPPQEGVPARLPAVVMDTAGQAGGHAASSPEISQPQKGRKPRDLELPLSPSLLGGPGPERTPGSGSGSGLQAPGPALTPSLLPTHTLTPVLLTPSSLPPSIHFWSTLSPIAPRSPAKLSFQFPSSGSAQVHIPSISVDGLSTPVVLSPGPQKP
# How it was run: as §1
# GABPA = biological target: T3, GABPA (Homo sapiens, UniProt Q06546 1-454); details: protein: recombinant; tags: N-terminal GST; dsDNA, one strand shown
# T3 sequence: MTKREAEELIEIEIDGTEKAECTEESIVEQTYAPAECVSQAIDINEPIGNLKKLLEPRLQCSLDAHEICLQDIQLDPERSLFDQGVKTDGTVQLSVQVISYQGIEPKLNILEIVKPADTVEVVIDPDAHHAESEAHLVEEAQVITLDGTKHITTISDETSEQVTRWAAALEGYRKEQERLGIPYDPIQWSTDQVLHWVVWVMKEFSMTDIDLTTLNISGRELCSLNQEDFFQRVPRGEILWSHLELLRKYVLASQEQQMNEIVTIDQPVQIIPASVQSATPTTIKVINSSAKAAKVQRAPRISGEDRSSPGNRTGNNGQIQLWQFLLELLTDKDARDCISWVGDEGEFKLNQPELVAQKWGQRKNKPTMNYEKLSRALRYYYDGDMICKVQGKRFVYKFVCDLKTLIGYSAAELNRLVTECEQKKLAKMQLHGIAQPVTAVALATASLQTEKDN
# How it was run: as §1
# ERG = biological target: T4, ERG (Homo sapiens, UniProt P11308 1-479); details: protein: recombinant; tags: N-terminal GST; dsDNA, one strand shown
# T4 sequence: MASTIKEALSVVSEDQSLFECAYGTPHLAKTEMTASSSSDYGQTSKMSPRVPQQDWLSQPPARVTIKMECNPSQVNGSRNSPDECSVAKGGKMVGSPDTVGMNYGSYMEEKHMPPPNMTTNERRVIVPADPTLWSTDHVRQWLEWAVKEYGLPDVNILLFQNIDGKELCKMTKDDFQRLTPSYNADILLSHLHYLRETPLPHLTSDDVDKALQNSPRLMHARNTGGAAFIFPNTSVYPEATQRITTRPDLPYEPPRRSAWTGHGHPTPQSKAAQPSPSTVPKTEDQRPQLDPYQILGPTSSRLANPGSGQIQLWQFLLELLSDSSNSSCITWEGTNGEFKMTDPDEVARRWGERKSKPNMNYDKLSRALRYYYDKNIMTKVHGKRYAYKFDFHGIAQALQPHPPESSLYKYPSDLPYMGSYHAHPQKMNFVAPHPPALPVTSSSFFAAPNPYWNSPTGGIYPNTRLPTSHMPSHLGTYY
# How it was run: as §1
# ELF1 = ELF1 (Homo sapiens, UniProt P32519 1-619); details: protein: recombinant; tags: N-terminal GST; dsDNA, one strand shown
# How it was run: as §1
# EHF = biological target: T5, EHF (Homo sapiens, UniProt Q9NZC4 1-300); details: protein: recombinant; tags: N-terminal GST; dsDNA, one strand shown
# T5 sequence: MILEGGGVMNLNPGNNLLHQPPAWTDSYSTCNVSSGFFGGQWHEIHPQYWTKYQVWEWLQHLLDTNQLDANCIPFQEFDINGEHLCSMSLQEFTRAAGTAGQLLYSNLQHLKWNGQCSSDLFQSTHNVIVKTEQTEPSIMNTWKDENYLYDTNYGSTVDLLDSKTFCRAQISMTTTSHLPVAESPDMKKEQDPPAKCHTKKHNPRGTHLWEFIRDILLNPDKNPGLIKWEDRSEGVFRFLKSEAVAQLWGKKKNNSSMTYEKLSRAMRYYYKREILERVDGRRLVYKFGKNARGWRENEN
# How it was run: as §1
# SPI1 = SPI1 (Homo sapiens, UniProt P17947 1-270); details: protein: recombinant; tags: N-terminal GST; dsDNA, one strand shown
# How it was run: as §1
# SPIB = SPIB (Homo sapiens, UniProt Q01892 1-262); details: protein: recombinant; tags: N-terminal GST; dsDNA, one strand shown
# How it was run: as §1
# ELK3 = biological target: T6, ELK3 (Homo sapiens, UniProt P41970 1-407); details: protein: recombinant; tags: N-terminal GST; dsDNA, one strand shown
# T6 sequence: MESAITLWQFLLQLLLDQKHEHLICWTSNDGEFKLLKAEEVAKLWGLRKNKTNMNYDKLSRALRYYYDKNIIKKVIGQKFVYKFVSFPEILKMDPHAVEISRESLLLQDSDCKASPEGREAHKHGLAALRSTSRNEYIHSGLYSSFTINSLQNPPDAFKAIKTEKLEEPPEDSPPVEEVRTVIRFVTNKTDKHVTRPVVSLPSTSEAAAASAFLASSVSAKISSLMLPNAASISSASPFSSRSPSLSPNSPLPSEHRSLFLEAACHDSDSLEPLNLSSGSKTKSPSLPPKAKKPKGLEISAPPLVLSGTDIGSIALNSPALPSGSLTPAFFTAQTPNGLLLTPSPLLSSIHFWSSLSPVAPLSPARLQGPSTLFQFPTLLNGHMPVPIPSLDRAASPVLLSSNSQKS
# How it was run: as §1
# FEV = biological target: T7, FEV (Homo sapiens, UniProt Q99581 1-238); details: protein: recombinant; tags: N-terminal GST; dsDNA, one strand shown
# T7 sequence: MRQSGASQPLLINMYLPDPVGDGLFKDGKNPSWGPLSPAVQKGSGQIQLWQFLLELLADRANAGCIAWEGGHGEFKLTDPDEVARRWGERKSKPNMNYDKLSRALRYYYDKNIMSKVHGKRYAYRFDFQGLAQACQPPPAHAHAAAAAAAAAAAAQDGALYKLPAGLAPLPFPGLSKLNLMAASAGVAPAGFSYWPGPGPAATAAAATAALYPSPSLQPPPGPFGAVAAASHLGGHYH
# How it was run: as §1
# ETV5 = ETV5 (Homo sapiens, UniProt P41161 1-510); details: protein: recombinant; tags: N-terminal GST; dsDNA, one strand shown
# How it was run: as §1
# HSF1 = HSF1 (Homo sapiens, UniProt Q00613 1-529); details: protein: recombinant; tags: N-terminal GST; chain copies: 3; dsDNA, one strand shown
# How it was run: as §1
# SPIC = biological target: T8, SPIC (Homo sapiens, UniProt Q8N5J4 1-248); details: protein: recombinant; tags: N-terminal GST; dsDNA, one strand shown
# T8 sequence: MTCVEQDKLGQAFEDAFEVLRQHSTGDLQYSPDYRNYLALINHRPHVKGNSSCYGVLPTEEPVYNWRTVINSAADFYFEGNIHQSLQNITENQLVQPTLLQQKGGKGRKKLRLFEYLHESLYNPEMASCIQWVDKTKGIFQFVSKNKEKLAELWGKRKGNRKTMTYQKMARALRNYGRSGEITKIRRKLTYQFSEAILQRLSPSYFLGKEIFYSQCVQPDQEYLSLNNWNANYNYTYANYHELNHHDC
# How it was run: as §1
# ELF4 = ELF4 (Homo sapiens, UniProt Q99607 1-663); details: protein: recombinant; tags: N-terminal GST; dsDNA, one strand shown
# How it was run: as §1
# ELK4 = biological target: T9, ELK4 (Homo sapiens, UniProt P28324-2 1-405); details: protein: recombinant; tags: N-terminal GST; dsDNA, one strand shown
# T9 sequence: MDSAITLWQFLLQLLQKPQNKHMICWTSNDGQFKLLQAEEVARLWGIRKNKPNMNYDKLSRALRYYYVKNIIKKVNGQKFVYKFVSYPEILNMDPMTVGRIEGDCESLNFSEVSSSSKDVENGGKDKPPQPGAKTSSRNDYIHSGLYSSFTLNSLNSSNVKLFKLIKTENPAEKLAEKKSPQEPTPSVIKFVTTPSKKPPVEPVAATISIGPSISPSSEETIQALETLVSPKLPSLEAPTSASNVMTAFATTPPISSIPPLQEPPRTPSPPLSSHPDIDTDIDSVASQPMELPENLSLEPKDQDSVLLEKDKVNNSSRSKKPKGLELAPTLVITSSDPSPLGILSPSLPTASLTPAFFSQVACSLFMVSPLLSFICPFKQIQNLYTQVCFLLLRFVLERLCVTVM
# How it was run: as §1
# ETV2 = biological target: T10, ETV2 (Homo sapiens, UniProt O00321 1-342); details: protein: recombinant; tags: N-terminal GST; dsDNA, one strand shown
# T10 sequence: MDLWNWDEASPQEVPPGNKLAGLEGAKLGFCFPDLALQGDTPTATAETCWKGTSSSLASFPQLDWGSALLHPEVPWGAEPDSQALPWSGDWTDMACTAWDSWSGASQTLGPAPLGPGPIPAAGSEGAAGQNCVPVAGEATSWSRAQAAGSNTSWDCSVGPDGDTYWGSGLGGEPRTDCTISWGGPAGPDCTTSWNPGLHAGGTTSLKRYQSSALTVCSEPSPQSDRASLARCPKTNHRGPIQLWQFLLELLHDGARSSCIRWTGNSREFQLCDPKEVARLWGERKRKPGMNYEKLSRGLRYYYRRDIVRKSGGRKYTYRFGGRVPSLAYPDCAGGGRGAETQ
# How it was run: as §1
# ELF3 = biological target: T11, ELF3 (Homo sapiens, UniProt P78545 1-371); details: protein: recombinant; tags: N-terminal GST; dsDNA, one strand shown
# T11 sequence: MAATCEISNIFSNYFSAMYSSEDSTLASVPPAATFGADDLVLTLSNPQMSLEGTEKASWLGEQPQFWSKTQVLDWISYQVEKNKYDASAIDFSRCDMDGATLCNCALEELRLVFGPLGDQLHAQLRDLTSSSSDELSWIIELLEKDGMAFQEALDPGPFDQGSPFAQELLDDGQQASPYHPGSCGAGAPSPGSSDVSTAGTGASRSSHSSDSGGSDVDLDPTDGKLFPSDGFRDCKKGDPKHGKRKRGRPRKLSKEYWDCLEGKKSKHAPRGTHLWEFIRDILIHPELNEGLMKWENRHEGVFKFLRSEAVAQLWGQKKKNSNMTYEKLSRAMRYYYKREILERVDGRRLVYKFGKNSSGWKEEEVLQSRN
# How it was run: as §1
# CRX = CRX (Homo sapiens, UniProt O43186 1-299); details: protein: recombinant; tags: N-terminal GST; dsDNA, one strand shown
# How it was run: as §1
# ETV1 = ETV1 (Homo sapiens, UniProt P50549 1-477); details: protein: recombinant; tags: N-terminal GST; dsDNA, one strand shown
# How it was run: as §1
# ETV1, sequence (P50549 whole entry): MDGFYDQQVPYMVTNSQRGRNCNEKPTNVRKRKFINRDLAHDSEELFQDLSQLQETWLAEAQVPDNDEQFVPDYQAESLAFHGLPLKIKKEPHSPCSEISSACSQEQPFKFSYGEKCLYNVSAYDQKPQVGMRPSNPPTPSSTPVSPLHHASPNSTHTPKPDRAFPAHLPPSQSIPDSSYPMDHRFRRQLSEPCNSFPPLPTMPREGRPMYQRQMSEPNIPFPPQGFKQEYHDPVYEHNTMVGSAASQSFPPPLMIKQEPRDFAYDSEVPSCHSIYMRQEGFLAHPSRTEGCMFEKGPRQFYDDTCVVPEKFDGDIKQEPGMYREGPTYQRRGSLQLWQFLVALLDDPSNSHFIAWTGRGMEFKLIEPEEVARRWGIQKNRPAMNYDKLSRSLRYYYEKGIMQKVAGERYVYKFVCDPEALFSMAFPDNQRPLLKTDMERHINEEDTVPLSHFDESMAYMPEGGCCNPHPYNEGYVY
# HSF1, sequence (Q00613 whole entry): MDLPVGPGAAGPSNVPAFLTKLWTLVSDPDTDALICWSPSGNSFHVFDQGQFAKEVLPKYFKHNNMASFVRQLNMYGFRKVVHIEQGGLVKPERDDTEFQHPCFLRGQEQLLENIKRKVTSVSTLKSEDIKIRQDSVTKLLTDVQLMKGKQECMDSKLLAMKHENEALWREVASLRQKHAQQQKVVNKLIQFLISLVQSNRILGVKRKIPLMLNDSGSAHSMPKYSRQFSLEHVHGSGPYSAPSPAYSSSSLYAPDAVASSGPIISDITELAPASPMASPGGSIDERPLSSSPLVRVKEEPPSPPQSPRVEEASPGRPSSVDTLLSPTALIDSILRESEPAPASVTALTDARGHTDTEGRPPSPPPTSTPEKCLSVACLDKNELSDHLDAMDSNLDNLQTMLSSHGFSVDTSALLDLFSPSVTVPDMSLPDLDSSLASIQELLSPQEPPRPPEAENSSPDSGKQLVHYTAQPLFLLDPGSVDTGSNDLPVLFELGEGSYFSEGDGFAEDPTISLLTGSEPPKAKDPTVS
# ELF1, sequence (P32519 whole entry): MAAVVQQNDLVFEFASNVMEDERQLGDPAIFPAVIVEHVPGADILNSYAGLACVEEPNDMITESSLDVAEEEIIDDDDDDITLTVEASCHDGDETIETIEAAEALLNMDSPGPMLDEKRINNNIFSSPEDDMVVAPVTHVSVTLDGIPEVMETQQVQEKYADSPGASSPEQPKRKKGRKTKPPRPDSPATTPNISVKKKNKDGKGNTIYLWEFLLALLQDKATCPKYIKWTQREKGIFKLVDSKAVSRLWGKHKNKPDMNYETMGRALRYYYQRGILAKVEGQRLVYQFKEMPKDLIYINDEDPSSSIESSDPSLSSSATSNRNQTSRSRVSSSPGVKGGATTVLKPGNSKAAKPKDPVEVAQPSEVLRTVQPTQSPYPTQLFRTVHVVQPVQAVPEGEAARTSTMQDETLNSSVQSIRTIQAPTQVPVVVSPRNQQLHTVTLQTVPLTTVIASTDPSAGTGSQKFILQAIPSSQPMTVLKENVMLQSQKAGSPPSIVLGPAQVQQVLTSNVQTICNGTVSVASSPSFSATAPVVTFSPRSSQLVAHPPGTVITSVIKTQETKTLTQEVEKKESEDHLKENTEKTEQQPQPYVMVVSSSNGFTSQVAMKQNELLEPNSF
# ELF4, sequence (Q99607 whole entry): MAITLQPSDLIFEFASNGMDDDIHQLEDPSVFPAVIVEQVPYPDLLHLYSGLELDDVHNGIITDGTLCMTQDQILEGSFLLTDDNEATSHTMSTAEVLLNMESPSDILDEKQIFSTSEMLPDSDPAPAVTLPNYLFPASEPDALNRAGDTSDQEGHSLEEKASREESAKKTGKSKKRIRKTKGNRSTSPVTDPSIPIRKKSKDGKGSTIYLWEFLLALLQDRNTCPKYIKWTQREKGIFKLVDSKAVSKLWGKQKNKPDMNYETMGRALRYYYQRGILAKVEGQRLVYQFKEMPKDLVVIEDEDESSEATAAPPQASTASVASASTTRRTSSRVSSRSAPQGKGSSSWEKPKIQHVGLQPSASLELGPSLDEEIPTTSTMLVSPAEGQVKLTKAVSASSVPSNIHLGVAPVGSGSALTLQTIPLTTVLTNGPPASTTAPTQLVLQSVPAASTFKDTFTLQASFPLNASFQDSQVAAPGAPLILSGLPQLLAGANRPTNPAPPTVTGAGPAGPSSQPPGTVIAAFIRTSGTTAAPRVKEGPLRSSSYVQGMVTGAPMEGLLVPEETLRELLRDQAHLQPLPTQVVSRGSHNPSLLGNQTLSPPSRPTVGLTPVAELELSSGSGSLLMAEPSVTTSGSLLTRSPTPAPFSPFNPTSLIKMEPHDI
# SPIB, sequence (Q01892 whole entry): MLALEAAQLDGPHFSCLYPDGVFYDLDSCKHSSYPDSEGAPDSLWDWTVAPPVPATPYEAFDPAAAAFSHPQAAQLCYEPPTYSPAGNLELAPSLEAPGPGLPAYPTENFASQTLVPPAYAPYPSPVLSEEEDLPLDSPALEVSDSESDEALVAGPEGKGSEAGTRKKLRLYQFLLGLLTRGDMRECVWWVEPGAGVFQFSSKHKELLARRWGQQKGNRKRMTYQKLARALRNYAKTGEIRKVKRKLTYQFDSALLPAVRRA
# CRX, sequence (O43186 whole entry): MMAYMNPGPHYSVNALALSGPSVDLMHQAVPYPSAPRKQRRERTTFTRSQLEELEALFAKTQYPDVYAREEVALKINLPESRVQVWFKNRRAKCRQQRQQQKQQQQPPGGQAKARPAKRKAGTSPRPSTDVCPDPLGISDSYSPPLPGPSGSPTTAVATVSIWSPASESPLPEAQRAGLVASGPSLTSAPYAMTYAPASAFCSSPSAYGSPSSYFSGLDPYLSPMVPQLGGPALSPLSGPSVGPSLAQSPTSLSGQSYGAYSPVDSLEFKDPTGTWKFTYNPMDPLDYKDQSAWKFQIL
# ETV5, sequence (P41161 whole entry): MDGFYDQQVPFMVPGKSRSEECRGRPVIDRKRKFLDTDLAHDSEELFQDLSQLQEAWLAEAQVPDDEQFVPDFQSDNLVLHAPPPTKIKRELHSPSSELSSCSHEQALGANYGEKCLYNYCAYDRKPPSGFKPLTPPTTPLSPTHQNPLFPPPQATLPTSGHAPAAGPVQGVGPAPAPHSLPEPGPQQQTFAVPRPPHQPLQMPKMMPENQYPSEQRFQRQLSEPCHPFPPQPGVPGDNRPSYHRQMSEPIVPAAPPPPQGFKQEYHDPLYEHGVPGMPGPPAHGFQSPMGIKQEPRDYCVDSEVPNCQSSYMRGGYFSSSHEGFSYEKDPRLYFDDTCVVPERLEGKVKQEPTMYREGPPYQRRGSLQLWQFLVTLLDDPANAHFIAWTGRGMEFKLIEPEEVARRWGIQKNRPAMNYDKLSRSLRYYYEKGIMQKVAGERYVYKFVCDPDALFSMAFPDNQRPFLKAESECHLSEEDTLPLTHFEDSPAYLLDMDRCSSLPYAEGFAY
sequence,measurement,setting,value
ACTTTT,binding signal,FLI1,"1.43 fold enrichment (6-mer frequency, TF over GST control)"
same,binding signal,ELK1,"1.32 fold enrichment (6-mer frequency, TF over GST control)"
same,binding signal,GABPA,"1.34 fold enrichment (6-mer frequency, TF over GST control)"
same,binding signal,ERG,"1.21 fold enrichment (6-mer frequency, TF over GST control)"
same,binding signal,ELF1,"1.21 fold enrichment (6-mer frequency, TF over GST control)"
same,binding signal,EHF,"1.21 fold enrichment (6-mer frequency, TF over GST control)"
same,binding signal,SPI1,"1.26 fold enrichment (6-mer frequency, TF over GST control)"
same,binding signal,SPIB,"1.34 fold enrichment (6-mer frequency, TF over GST control)"
same,binding signal,ELK3,"1.14 fold enrichment (6-mer frequency, TF over GST control)"
same,binding signal,FEV,"1.25 fold enrichment (6-mer frequency, TF over GST control)"
same,binding signal,ETV5,"1.27 fold enrichment (6-mer frequency, TF over GST control)"
same,binding signal,HSF1,"1.25 fold enrichment (6-mer frequency, TF over GST control)"
same,binding signal,SPIC,"1.35 fold enrichment (6-mer frequency, TF over GST control)"
same,binding signal,ELF4,"1.32 fold enrichment (6-mer frequency, TF over GST control)"
same,binding signal,ELK4,"1.25 fold enrichment (6-mer frequency, TF over GST control)"
same,binding signal,ETV2,"1.25 fold enrichment (6-mer frequency, TF over GST control)"
same,binding signal,ELF3,"1.45 fold enrichment (6-mer frequency, TF over GST control)"
same,binding signal,CRX,"1.25 fold enrichment (6-mer frequency, TF over GST control)"
same,binding signal,ETV1,"1.32 fold enrichment (6-mer frequency, TF over GST control)"
